The source of these data is the supplement of paper PMC3545927.

In this assay the target is furin, P09958. The assay is described as follows: furin cleavage Z-score vs untreated control; higher = more cleavage, active = 3.5 or more, inactive = 1 or less, 8 variable residues between constant flanks. In short, it runs like this: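 Sequencing of released DNA, tagged with adapters by PCR, gave read counts used as abundance. That DNA was freed when purified furin cut N-terminally bead-bound 8-mer peptides fused to a cDNA oligonucleotide, in 0.01 ml reactions at 1:10 enzyme:substrate in 50 mM HEPES pH 7.5 with CaCl2 and NaCl, lasting 7.5, 15 or 30 min. The cleavage Z-score was the lowess-adjusted log count versus furin-free reactions, scaled by median absolute deviation.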

Some of the results follow. How many sequences the whole screen found active is unknown.

furin, P09958, sequence (P09958 whole entry, the tested form may be a part): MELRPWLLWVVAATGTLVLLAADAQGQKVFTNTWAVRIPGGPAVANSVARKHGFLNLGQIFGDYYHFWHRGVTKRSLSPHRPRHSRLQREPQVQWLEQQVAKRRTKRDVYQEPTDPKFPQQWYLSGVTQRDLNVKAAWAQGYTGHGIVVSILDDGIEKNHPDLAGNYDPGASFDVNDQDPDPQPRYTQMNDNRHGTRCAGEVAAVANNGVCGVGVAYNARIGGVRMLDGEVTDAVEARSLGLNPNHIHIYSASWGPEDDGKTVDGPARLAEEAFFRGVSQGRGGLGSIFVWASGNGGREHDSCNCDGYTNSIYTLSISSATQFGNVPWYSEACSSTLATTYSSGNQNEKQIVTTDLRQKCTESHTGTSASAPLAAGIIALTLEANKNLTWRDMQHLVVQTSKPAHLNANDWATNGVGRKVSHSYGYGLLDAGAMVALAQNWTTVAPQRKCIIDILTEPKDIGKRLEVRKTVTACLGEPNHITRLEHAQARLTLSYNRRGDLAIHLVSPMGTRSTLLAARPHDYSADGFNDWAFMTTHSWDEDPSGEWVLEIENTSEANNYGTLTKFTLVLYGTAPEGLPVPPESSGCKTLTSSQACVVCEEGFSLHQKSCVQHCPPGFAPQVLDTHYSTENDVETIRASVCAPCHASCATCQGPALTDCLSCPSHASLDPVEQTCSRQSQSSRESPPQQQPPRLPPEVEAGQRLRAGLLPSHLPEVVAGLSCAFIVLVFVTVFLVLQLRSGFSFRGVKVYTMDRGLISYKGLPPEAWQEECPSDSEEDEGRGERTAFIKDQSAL

In the case of CAGGWVAAQLAGNASASA [HC1067], the “furin cleavage Z-score” value is, setting by setting: (7.5 min) -0.864 (inactive); (15 min) -1.6 (inactive); (30 min) 0.105 (inactive).
On the same counts, the results for CAVVVATDALAGNASASA [HC877] are -0.345 (inactive), -0.967 (inactive) and -0.904 (inactive).
Turning to CARCRKSCEHAGNASASA [FS-1997], the “furin cleavage Z-score” value reads like this: (7.5 min) -0.455 (inactive); (15 min) -0.923 (inactive); (30 min) 0.798 (inactive).
On the same counts, the results for CARRKRKKKHAGNASASA [FS-1777] are -0.226 (inactive), 0.662 (inactive) and 2.03.
With CARRKRYAIQAGNASASA [FU8], the “furin cleavage Z-score” value by setting is: (7.5 min) 8.03 (active); (15 min) 11.3 (active); (30 min) 11.2 (active).
On the same counts, the results for CARRKRKVLHAGNASASA [FS-2515] are 1.78, 1.49 and 4.34 (active).
As for CARRKRYAIQAGNASASA [FS-3205], the “furin cleavage Z-score” value is 8.13 (active) (7.5 min), 11.7 (active) (15 min) and 10.8 (active) (30 min).
On the same counts, the results for CARVQRMAEHAGNASASA [FS-2841] are 2.56, 3.98 (active) and 4.15 (active).
On the same counts, the results for CARRKRCMRHAGNASASA [FS-2295] are 6.23 (active), 8.55 (active) and 6.72 (active).
On the same counts, the results for CAREIRSEEPAGNASASA [FS-2005] are 0.429 (inactive), -0.412 (inactive) and -0.762 (inactive).
In the case of CAEVATSTWVAGNASASA [HC2183], the “furin cleavage Z-score” value is -1.15 (inactive) (7.5 min), -1.35 (inactive) (15 min) and -0.393 (inactive) (30 min).
On to CASTPCSQHLAGNASASA [HC2542], for which the “furin cleavage Z-score” value is, setting by setting: (7.5 min) -0.0132 (inactive); (15 min) 0.861 (inactive); (30 min) 2.13.
On the same counts, the results for CAITLTHPVTAGNASASA [HC978] are -0.565 (inactive), -1.36 (inactive) and -0.511 (inactive).
In the case of CACVVTSTWVAGNASASA [HC2160], the “furin cleavage Z-score” value reads like this: (7.5 min) -0.122 (inactive); (15 min) 1.54; (30 min) -0.488 (inactive).
On the same counts, the results for CARERKAGCKAGNASASA [DV2] are 0.35 (inactive), 1.62 and 2.14.
On the same counts, the results for CAMEEYSQHLAGNASASA [HC17] are -0.583 (inactive), 0.186 (inactive) and 0.59 (inactive).
On the same counts, the results for CASVLCECYDAGNASASA [HC918] are -0.934 (inactive), -1.47 (inactive) and -0.91 (inactive).
Consider CARKARMLYQAGNASASA [FS-2685], for which the “furin cleavage Z-score” value (7.5 min) came to 1.39, the “furin cleavage Z-score” value (15 min) is 5.49 (active) and the “furin cleavage Z-score” value (30 min) is 5 (active).
On the same counts, the results for CARKAVTHINAGNASASA [HC1427] are -0.202 (inactive), -1.07 (inactive) and 0.0109 (inactive).
On the same counts, the results for CARRKRHSEHAGNASASA [FS-3166] are 10.5 (active), 10.9 (active) and 8.79 (active).
Turning to CANTLTCYIKAGNASASA [HC1516], the “furin cleavage Z-score” value runs as follows: (7.5 min) -0.56 (inactive); (15 min) -0.15 (inactive); (30 min) -0.828 (inactive).
On the same counts, the results for CARKARSYIKAGNASASA [FS-2340] are -0.0545 (inactive), 0.583 (inactive) and 3.72 (active).
On the same counts, the results for CARRKRKKEVAGNASASA [FS-2296] are 1.16, -1.15 (inactive) and 1.21.
On the same counts, the results for CARRKRYISQAGNASASA [FS-1780] are 6.79 (active), 7.45 (active) and 9.13 (active).
Take CARKARIISQAGNASASA [FS-3157]: the “furin cleavage Z-score” value (7.5 min) was determined as 1.75, the “furin cleavage Z-score” value (15 min) is -1.95 (inactive) and the “furin cleavage Z-score” value (30 min) is -0.675 (inactive).
Turning to CAKKTPMGFSAGNASASA [HC1476], the “furin cleavage Z-score” value reads like this: (7.5 min) -0.403 (inactive); (15 min) 1.01; (30 min) -1.33 (inactive).
On to CAHEECSQHLAGNASASA [HC1675], for which the “furin cleavage Z-score” value (7.5 min) is -0.578 (inactive), the “furin cleavage Z-score” value (15 min) was 0.64 (inactive) and the “furin cleavage Z-score” value (30 min) came out at 1.48.
On the same counts, the results for CAVVCQSMSYAGNASASA [HC99] are 0.407 (inactive), 0.993 (inactive) and 0.767 (inactive).
On the same counts, the results for CAPCQVPSPEAGNASASA [HC1217] are 0.307 (inactive), -0.147 (inactive) and 0.789 (inactive).
On the same counts, the results for CAYSPGQRVEAGNASASA [HC1468] are -0.672 (inactive), 1.68 and -1.81 (inactive).
Turning to CAHVQRQRREAGNASASA [FS-441], the “furin cleavage Z-score” value (7.5 min) is 12.3 (active), the “furin cleavage Z-score” value (15 min) is 12.8 (active) and the “furin cleavage Z-score” value (30 min) is 9.16 (active).
With CAPCCRQRREAGNASASA [FS-471], the “furin cleavage Z-score” value was 10.1 (active) (7.5 min), 8.7 (active) (15 min) and 8.83 (active) (30 min).
On the same counts, the results for CAGHYVQMVIAGNASASA [HC626] are -0.996 (inactive), -0.792 (inactive) and 0.151 (inactive).
On the same counts, the results for CAEVDTSTWVAGNASASA [HC2191] are -0.604 (inactive), -1.24 (inactive) and 0.933 (inactive).
As to CAVAHLHAPTAGNASASA [HC773], the “furin cleavage Z-score” value was -0.671 (inactive) (7.5 min), -1.87 (inactive) (15 min) and -0.0272 (inactive) (30 min).
On to CARNKRKVFSAGNASASA [FS-2159], for which the “furin cleavage Z-score” value (7.5 min) was 0.528 (inactive), the “furin cleavage Z-score” value (15 min) is 1.39 and the “furin cleavage Z-score” value (30 min) stood at 3.14.
On the same counts, the results for CAALSNSLLRAGNASASA [HC1383] are -1.04 (inactive), 0.165 (inactive) and 0.485 (inactive).
On the same counts, the results for CARHKRRSKFAGNASASA [FS-2938] are 1.38, 2.52 and 5.2 (active).
On the same counts, the results for CARHKRMCQGAGNASASA [FS-2335] are 1.23, 0.787 (inactive) and 3.08.
Turning to CARHKRETLKAGNASASA [FS-2678], the “furin cleavage Z-score” value (7.5 min) is 8.31 (active), the “furin cleavage Z-score” value (15 min) was 10.5 (active) and the “furin cleavage Z-score” value (30 min) was 9.25 (active).
On the same counts, the results for CARHKRKQLPAGNASASA [FS-1823] are 1.11, -0.015 (inactive) and 2.17.
On the same counts, the results for CARHKRSLLRAGNASASA [FS-2336] are 3.75 (active), 5.3 (active) and 6.44 (active).
On the same counts, the results for CARHKRKVFEAGNASASA [FS-1954] are 0.591 (inactive), 1.75 and 4.34 (active).
